# Assay outcomes (PubChem)
# A selection: hits, their analogues and other compounds. The true share with any hit is near 18%.
# HepG2 viability – HepG2 cytotoxicity, counter-screen for TGF-b inhibitors; HepG2 CAGA-GFP viability, ATP luminescence, 18 h; Potency, µM (titrated, usually from 46.1 µM), without a hit: top-dose activity change, negative = cytotoxicity, hits mostly cytotoxic; 0.76% of 410,000 active; note: potency is the fitted concentration of half-maximal effect
#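 CellTiter-Glo luminescence gave cytotoxicity after 18 hours at 37 degrees C. The cells were HepG2 CAGA-GFP in 1% FBS DMEM, stimulated with 500 pg/mL TGF-beta after compound addition. %Activity was normalised to no-cell wells (complete cell-killing) and DMSO (no toxicity), and curves were fitted and classified.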
# TDP1 cell noCPT – qHTS for Inhibitors of human tyrosyl-DNA phosphodiesterase 1 (TDP1): qHTS in cells in absence of CPT; DT40 Tdp1-/- hTDP1 cells, no CPT, ATP luminescence, 48 h; 15% of 420,000 active; Potency, µM (top dose mostly 46.2 µM), for the others: at the highest dose activity change, negative = growth inhibition, actives largely listed as inhibitors; note: potency is the fitted concentration of half-maximal effect; % is set by controls: 0 for no effect and ±100 for the full control effect; nearly all actives have a fitted effect of over 55% in size
#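 Seeded 400 DT40-hTDP1 cells/well (vehicle DMSO, no 20 nM CPT); pinned compounds; ≥48 hr at 37 °C; CellTiter-Glo luminescence as viability measure.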
# TGFb inhibitor – blocks TGF-b signaling. HepG2 CAGA-GFP TGF-b/SMAD3 reporter, GFP fluorescence, 18 h; TGF-beta stimulated, 500 pg/mL final. Potency, µM (top dose mostly 46.1 µM), without a hit: at the top dose activity, negative = inhibition, actives largely listed as inhibitors. 1.2% of 410,000 active. AID 588855; note: potency is the fitted concentration of half-maximal effect; % is set by controls: 0 for no effect and ±100 for the full control effect; nearly all actives have a fitted effect of over 65% in size
#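 First, reporter cells (HEPG2 CAGA-GFP) rested 2 h at 37 degrees C. Next, compounds were pinned in and TGF-beta added to 500 pg/mL final. After 18 h, GFP was imaged per cell and summed per well.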
# IL1B secr inh – inflammasome signaling inhibition, IL-1 beta readout; activity change, % at 57.5 µM; 4.7% of 360,000 active; THP-1 LPS/ATP IL-1B secretion, AlphaLISA, 16 h; hits give low values; in the data active = activity change below about -50%; inconclusive = mostly about -30% to -49%; note: % is set by controls: 0 for no effect and ±100 for the full control effect
#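 THP-1 cells pretreated 1 hr with compounds (up to 57.5 uM final), then stimulated with LPS (250 ng/mL final) plus ATP (1.25 mM final); secreted IL-1B measured by AlphaLISA after 16 hr, decreased signal indicating inhibition.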
# TDP1 block – inhibitors of human tyrosyl-DNA phosphodiesterase TDP1; Q9NUW8; recombinant TDP1, AlphaScreen DNA substrate cleavage; Potency, µM (top dose mostly 130 µM), without a hit: top-dose activity change, negative = inhibition, most hits filed as inhibitors; 0.28% of 350,000 active; note: potency is the fitted concentration of half-maximal effect; % is set by controls: 0 for no effect and ±100 for the full control effect; nearly all actives have a fitted effect of over 40% in size
# Target sequence (Q9NUW8 whole entry, looked up): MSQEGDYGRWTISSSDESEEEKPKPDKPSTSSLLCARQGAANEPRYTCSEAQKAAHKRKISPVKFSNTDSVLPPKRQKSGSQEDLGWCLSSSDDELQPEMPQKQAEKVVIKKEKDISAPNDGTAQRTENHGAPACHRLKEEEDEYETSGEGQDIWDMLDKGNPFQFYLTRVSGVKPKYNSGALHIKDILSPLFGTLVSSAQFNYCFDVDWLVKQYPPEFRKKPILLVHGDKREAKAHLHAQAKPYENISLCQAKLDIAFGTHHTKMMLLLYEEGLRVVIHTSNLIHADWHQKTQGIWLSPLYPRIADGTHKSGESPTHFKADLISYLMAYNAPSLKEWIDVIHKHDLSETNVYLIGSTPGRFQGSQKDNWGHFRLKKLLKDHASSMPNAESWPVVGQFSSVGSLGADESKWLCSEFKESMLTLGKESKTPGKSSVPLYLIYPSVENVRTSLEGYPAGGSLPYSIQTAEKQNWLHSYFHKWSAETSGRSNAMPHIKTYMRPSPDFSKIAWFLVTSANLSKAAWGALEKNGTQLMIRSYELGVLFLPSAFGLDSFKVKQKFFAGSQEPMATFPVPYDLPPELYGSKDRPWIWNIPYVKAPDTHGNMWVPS
#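 AlphaScreen read-out: signal falls as enzyme removes the 3' tyrosine-FITC from a 5'-biotinylated DNA oligo (15 nM, 5 min, RT). Enzyme was E. coli-made recombinant Tdp1 at 1 nM, exposed to compound for 15 min beforehand; beads 10 ug/ml, 10 min.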
# DT40 TDP1 CPT – growth inhibition of DT40 Tdp1-/-;hTDP1 cells with camptothecin (screen for TDP1 inhibitors) | chicken DT40 Tdp1-/-;hTDP1 cells + 20 nM CPT, ATP luminescence, 48 h | Potency, µM (top dose mostly 46.2 µM), for inactives: at the highest dose activity change, negative = growth inhibition, actives largely listed as inhibitors | 12% of 420,000 active | AID 686979; note: potency is the fitted concentration of half-maximal effect; % is set by controls: 0 for no effect and ±100 for the full control effect; nearly all actives have a fitted effect of over 55% in size
#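 Chicken DT40 Tdp1-/- cells stably complemented with human TDP1 were seeded at 400 cells/well in medium containing 20 nM camptothecin, exposed to pin-transferred compounds, and grown at 37 °C for at least 48 hr. Viability was read as ATP luminescence.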
# Active calls of the source: *; u = inconclusive; x = no result shown; [ ] = dose if it differs, or a comment. Unless noted, calls come from the whole dose curve; as a rule, active = well fitted curve in the direction sought with a large enough effect; inconclusive = small, poorly fitted or top-dose-only effect, or another doubt; inactive = no such curve, though single readings can be large; an effect the other way counts as inactive or inconclusive.
SMILES,HepG2 viability,TDP1 cell noCPT,TGFb inhibitor,IL1B secr inh,TDP1 block,DT40 TDP1 CPT
Cc1ccc2nc(C3CCCCC3)c(Cc3ccsc3)n2c1,x,9.2µM*,x,-11.4,x,13µM*
Cc1ccc(CNC(=O)COCc2cc(-c3cccs3)on2)cc1,-30.0%,-25.9%,1.1%,x,2.5%,u
Cc1ccc(S(=O)(=O)N(C)C)cc1NC(=S)NNC(=O)C(N)=O,2.8%,8.0%,-0.2%,-2.7,8.2%,14.8%
CSCC[C@H](N)C(=O)NC[C@H]1O[C@@H](n2cnc3c(N)ncnc32)[C@H](O)[C@@H]1O,42.2%,-14.5%,6.7%,-1.9,0.6%[56.1 µM],-19.6%
CCn1c(O)c(N=N)c2ccccc21,6.7%,4.1%,3.6%,-5.6,2.4%,20.4%
C#CCNC(=O)c1ccc2sc([C@@H]3O[C@H](CO)[C@H](O)[C@H](O)[C@H]3O)nc2c1,18.3%,13.4%,4.0%,2.4,x,-8.8%
C=CCOC(=O)C(C(C)=O)C(NC(=O)OC)c1cccc(C(F)(F)F)c1 (stereo unspecified),x,x,x,x,2.6%[21 µM],x
COc1ccc(NC(=O)N2CCN(c3ccc([N+](=O)[O-])cc3)CC2)cc1,-3.9%,2.31µM*,15.6%,1.6,5.6%,2.31µM*
COc1ccc(C(=O)Nc2nc(-c3ccc(Br)cc3)ns2)cc1,-2.8%,u,u,x,3.6%,-15.4%
Oc1ccc(/C=N\Nc2cc(N3CCOCC3)nc(N3CCOCC3)n2)c(O)c1,-36.3%,16.4µM*,56.7%,u,2.6%,20.6µM*
Cc1ccc(-c2nc(=S)c3c(n2Cc2cccnc2)CC(C)(C)OC3)cc1,30.1%,1.0%,4.5%,-15.7,x,16.0%
COCCN1C(=O)CN(S(C)(=O)=O)CC1(C)C(=O)NCc1ccccc1 (stereo unspecified),x,0.1%,x,17.3,x,-22.4%
CSCC[C@H](NC(=O)OC(C)(C)C)C(=O)NCC1CCC(C(=O)N[C@@H](Cc2ccccc2)C(=O)O)CC1 (stereo partly specified),-20.2%,1.0%,-19.9%,28.7,x,12.4%
FC(F)(F)c1ccccc1Cc1c(-c2ccco2)nc2ccc(Cl)cn12,6.31µM*,u,u,-24.6,x,u
OCCCn1c(CCNc2nc(-c3ccc(F)cc3)cs2)nc2cc(C(F)(F)F)ccc21,-35.9%,u,u,-69.0*,x,u
COc1ccc(Nc2oc(-c3ccc(Cl)cc3)nc2C#N)cc1,-13.7%,2.91µM*,-12.8%,-15.0,5.2%,6.51µM*
COc1ccc(-c2cc(N)n(S(=O)(=O)c3ccc(F)cc3)n2)cc1OC,-25.9%,11.6µM*,u,2.7,3.9%,18.4µM*
COc1cccc(C(c2nnnn2Cc2ccccc2)N2CCN(C(=O)c3ccco3)CC2)c1OC (stereo unspecified),-7.5%,23.1µM*,24.1%,-12.4,4.5%,u
COc1cc(NC(=O)c2cccc(Cl)c2)ccc1NC(=O)c1cccs1,2.5%,18.4µM*,2.9%,x,4.9%,u
CCCCNC(=O)C1(C)CCCCCN1Cc1cc2ccccc2o1 (stereo unspecified),-60.1%,u,u,-25.8,x,18.4µM*
CCS(=O)(=O)c1oc(-c2ccc(F)cc2)nc1S(=O)(=O)c1ccccc1,2.51µM*,0.581µM*,x,x,6.1%,0.259µM*
COc1ccc(CCN2CCC(CN3C(=S)NC[C@@H]3CC(C)C)CC2)cc1OC,8.9%,-3.1%,-4.1%,10.7,x,9.4%
Cc1ccccc1Nc1nc(C#N)nc(NC2CCCC2)n1,x,x,x,x,-3.6%,x
O=C(NCC(c1cccnc1)N1CCc2ccccc2C1)C(=O)Nc1ccccc1F (stereo unspecified),-35.6%,20.6µM*,-26.6%,x,2.6%,14.6µM*
Cc1ccc(CNC(=O)C2CCCN(S(=O)(=O)N3CC(C)CC(C)C3)C2)cc1 (stereo unspecified),6.0%,9.9%,1.2%,6.3,1.6%,-10.5%
SMILES,HepG2 viability,TDP1 cell noCPT,TGFb inhibitor,IL1B secr inh,TDP1 block,DT40 TDP1 CPT
CCn1c(=O)c2cc(C(=O)N3CCOCC3)sc2c2ccccc21,-4.7%,u,2.1%,-20.4,0.0%,-21.1%
CCN(C(=O)COC(=O)C1CC1C)c1c(N)n(Cc2ccccc2)c(=O)[nH]c1=O (stereo unspecified),-8.4%,-5.3%,-11.0%,5.9,-4.0%[0.505 µM],-4.2%
CCN1C(=NCC2CC2)N[C@@H](c2ccccc2)C(C(=O)OC)=C1C,19.2%,u,19.1%,7.3,-2.2%,u
Cc1cc(/C=N/n2cnnc2)c(C)n1-c1ccc(OCc2ccccc2F)cc1,12.6µM*,13µM*,11.2µM*,-84.5*,5.2%,20.6µM*
COc1cccc(C(=O)NCC(c2ccco2)N2CCc3ccccc3C2)c1 (stereo unspecified),-4.3%,-8.3%,0.0%,-15.2,-2.4%[0.505 µM],-3.3%
CC1Cc2ccccc2N1S(=O)(=O)c1cccc(C(=O)NCCCO)c1 (stereo unspecified),2.1%,-17.9%,0.0%,34.0,1.0%,-28.0%
Cc1ccc(SCCc2cc[n+](CC(=O)c3ccccc3)cc2)cc1,-0.5%,16.4µM*,-0.8%,-150.8*,0.0%,16.4µM*
CCOC(=O)CCCN1C(=O)CCn2nc(-c3cn(C)c4ccccc34)cc21,-18.4%,u,x,x,7.6%,u
NC(=O)CC(NC(=O)c1ccc(Br)cc1)c1ccc(N2CCN(c3ccccn3)CC2)c([N+](=O)[O-])c1 (stereo unspecified),-2.0%,20.6µM*,u,-17.3,5.0%,23.1µM*
O=C(NN1C(=O)/C(=C/c2ccc(O)c(O)c2)SC1=S)c1ccccc1,-19.4%,11.6µM*,-25.6%,30.6,8.4%,u
COc1ccccc1C(=O)NCC(c1cccnc1)N1CCc2ccccc2C1 (stereo unspecified),-46.6%,20.6µM*,u,x,-1.3%,23.1µM*
Cc1ccc2c(c1)c1c(n2CC(O)Cn2nc(C)c(Br)c2C)CCCC1 (stereo unspecified),20µM*,16.4µM*,u,-21.4,0.0%,u
O=C(Nc1ccccc1)N1CCC(c2ccccc2)C1 (stereo unspecified),-6.8%,0.3%,8.0%,-17.0,2.0%,0.0%
CC(C)CNC(=O)C1(C)CCCN1Cc1ccccc1OC(F)F (stereo unspecified),-8.1%,23.1µM*,-22.2%,-5.4,x,20.6µM*
CC(C)=CCOc1ccc([C@@H]2COc3c(ccc4c3C=CC(C)(C)O4)C2)c(O)c1,14.1µM*,20.6µM*,12.6µM*,-20.2,x,16.4µM*
CCn1c(O)c(N=NC(=O)CNC(=O)c2ccco2)c2ccccc21,-0.7%,u,-42.2%,4.4,5.4%,u
CCN1CCN(Cc2ccc(NC(=O)c3ccc(C)c(NC(=O)c4csc(-c5ccncc5)n4)c3)cc2C(F)(F)F)CC1,15.8µM*,23.1µM*,u,0.0,2.4%,16.4µM*
